In the supplement of paper PMC10849652:
Of roughly 8,800 targets only a part is listed; those with a hit were picked by preference. About 0.5% of all pairs of compound and target were hits.

Experiments:
Assay in all cases: log2 fold change, soluble protein after heating vs DMSO (PISA); higher = thermal stabilisation; K562 lysate, 10 uM; active = over 0.2 and 3.5 SD of the protein, either way, in both replicates (recomputed)
alvocidib = compound: CN1CC[C@H](c2c(O)cc(O)c3c(=O)cc(-c4ccccc4Cl)oc23)[C@H](O)C1 [alvocidib]
Summary of the method: (§1)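 K562 pellets were dounce-homogenised in PBS pH 7.4 with 1 mM MgCl2, and the crude extract at 1 mg/mL protein was treated with 10 μM compound for 30 min. Aliquots were heated for 3 min across 48°C-58°C, pooled, and brought to 0.5% NP-40 at 4°C; soluble protein was the supernatant after 21,000xg for 90 min. Soluble protein was quantified by TMTpro 16plex LC-MS/MS with channel sums equalised, and reported as log2 fold change in thermal stability against DMSO controls, with values from duplicates.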

Tubastatin A = compound: CN1CCc2c(c3ccccc3n2Cc2ccc(C(=O)NO)cc2)C1 [Tubastatin A]
Summary of the method: as §1

[1] = compound: CNC(=O)C1=CC=CC=C1NC2=NC(=NC=C2Cl)NC3=C(C=C(C=C3)N4CCOCC4)OC
Summary of the method: as §1

defactinib = compound: CNC(=O)c1ccc(Nc2ncc(C(F)(F)F)c(NCc3nccnc3N(C)S(C)(=O)=O)n2)cc1 [defactinib]
Summary of the method: as §1

[2] = compound: CNc1nc(-c2ccc3c(N)n[nH]c3c2)cc(N2C[C@@H](C(=O)NC3CCCCC3)CC[C@H]2C)n1
Summary of the method: as §1

encorafenib = compound: COC(=O)N[C@@H](C)CNc1nccc(-c2cn(C(C)C)nc2-c2cc(Cl)cc(NS(C)(=O)=O)c2F)n1 [encorafenib]
Summary of the method: as §1

[3] = compound: COC(=O)[C@H](CCSC)NC(=O)C1=C(C=C(C=C1)NC[C@H](CS)N)C2=CC=CC=C2
Summary of the method: as §1

alisertib = compound: COc1cc(Nc2ncc3c(n2)-c2ccc(Cl)cc2C(c2c(F)cccc2OC)=NC3)ccc1C(=O)O [alisertib]
Summary of the method: as §1

[4] = compound: COc1cc2nc(-c3cc(F)ccc3O)nc(N[C@@H]3CNC[C@H]3C(C)(C)O)c2cc1OC
Summary of the method: as §1

gefitinib = compound: COc1cc2ncnc(Nc3ccc(F)c(Cl)c3)c2cc1OCCCN1CCOCC1 [gefitinib]
Summary of the method: as §1

lapatinib = compound: CS(=O)(=O)CCNCc1ccc(-c2ccc3ncnc(Nc4ccc(OCc5cccc(F)c5)c(Cl)c4)c3c2)o1 [lapatinib]
Summary of the method: as §1

pictilisib = compound: CS(=O)(=O)N1CCN(Cc2cc3nc(-c4cccc5[nH]ncc45)nc(N4CCOCC4)c3s2)CC1 [pictilisib]
Summary of the method: as §1

crizotinib = compound: C[C@@H](Oc1cc(-c2cnn(C3CCNCC3)c2)cnc1N)c1c(Cl)ccc(F)c1Cl [crizotinib]
Summary of the method: as §1

[5] = compound: C[C@H](C1=CC=C(C=C1)C(=O)NC2=C3C=CNC3=NC=C2)N
Summary of the method: as §1

duvelisib = compound: C[C@H](Nc1ncnc2nc[nH]c12)c1cc2cccc(Cl)c2c(=O)n1-c1ccccc1 [duvelisib]
Summary of the method: as §1

gandotinib = compound: Cc1cc(Nc2cc(CN3CCOCC3)c3nc(C)c(Cc4ccc(Cl)cc4F)n3n2)n[nH]1 [gandotinib]
Summary of the method: as §1

tozasertib = compound: Cc1cc(Nc2cc(N3CCN(C)CC3)nc(Sc3ccc(NC(=O)C4CC4)cc3)n2)n[nH]1 [tozasertib]
Summary of the method: as §1

doramapimod = compound: Cc1ccc(-n2nc(C(C)(C)C)cc2NC(=O)Nc2ccc(OCCN3CCOCC3)c3ccccc23)cc1 [doramapimod]
Summary of the method: as §1

bafetinib = compound: Cc1ccc(NC(=O)c2ccc(CN3CC[C@H](N(C)C)C3)c(C(F)(F)F)c2)cc1Nc1nccc(-c2cncnc2)n1 [bafetinib]
Summary of the method: as §1

[6] = compound: Cc1cccc(CC(=O)N2CCc3c2ccc(-c2cn(C)c4ncnc(N)c24)c3F)n1
Summary of the method: as §1

UniProt Q5T3J3, sequence (Q5T3J3 whole entry, looked up): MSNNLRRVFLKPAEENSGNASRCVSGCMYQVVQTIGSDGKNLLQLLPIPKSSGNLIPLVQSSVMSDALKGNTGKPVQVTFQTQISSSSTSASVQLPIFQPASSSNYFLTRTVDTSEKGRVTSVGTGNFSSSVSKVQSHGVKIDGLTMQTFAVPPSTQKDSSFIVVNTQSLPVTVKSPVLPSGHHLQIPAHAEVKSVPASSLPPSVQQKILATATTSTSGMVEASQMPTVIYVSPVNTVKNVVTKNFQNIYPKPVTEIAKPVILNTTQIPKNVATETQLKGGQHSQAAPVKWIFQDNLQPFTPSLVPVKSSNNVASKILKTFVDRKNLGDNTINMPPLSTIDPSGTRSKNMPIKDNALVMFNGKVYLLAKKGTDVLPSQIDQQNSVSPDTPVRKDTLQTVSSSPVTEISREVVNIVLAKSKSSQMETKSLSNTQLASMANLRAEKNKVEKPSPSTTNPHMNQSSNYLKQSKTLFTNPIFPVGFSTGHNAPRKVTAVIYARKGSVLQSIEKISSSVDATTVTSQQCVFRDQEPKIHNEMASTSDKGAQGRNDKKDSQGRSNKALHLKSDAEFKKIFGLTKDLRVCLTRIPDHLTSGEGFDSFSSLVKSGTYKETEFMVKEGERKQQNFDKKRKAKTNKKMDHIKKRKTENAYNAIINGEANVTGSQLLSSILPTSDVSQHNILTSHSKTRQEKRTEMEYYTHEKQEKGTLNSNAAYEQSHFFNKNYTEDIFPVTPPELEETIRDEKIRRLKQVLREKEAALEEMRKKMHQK
UniProt P45983, sequence (P45983 whole entry, looked up): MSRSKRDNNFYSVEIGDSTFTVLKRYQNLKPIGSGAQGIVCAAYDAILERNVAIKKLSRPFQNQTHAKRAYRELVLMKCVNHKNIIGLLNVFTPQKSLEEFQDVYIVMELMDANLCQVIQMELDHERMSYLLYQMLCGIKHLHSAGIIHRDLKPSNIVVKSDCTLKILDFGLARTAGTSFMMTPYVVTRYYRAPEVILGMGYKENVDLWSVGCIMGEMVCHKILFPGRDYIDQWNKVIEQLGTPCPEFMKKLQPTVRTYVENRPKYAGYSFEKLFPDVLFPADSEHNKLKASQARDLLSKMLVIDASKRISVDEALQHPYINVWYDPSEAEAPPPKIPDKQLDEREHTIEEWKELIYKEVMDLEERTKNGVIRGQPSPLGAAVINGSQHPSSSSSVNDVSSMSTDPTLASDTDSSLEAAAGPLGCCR
UniProt O14782, sequence (O14782 whole entry, looked up): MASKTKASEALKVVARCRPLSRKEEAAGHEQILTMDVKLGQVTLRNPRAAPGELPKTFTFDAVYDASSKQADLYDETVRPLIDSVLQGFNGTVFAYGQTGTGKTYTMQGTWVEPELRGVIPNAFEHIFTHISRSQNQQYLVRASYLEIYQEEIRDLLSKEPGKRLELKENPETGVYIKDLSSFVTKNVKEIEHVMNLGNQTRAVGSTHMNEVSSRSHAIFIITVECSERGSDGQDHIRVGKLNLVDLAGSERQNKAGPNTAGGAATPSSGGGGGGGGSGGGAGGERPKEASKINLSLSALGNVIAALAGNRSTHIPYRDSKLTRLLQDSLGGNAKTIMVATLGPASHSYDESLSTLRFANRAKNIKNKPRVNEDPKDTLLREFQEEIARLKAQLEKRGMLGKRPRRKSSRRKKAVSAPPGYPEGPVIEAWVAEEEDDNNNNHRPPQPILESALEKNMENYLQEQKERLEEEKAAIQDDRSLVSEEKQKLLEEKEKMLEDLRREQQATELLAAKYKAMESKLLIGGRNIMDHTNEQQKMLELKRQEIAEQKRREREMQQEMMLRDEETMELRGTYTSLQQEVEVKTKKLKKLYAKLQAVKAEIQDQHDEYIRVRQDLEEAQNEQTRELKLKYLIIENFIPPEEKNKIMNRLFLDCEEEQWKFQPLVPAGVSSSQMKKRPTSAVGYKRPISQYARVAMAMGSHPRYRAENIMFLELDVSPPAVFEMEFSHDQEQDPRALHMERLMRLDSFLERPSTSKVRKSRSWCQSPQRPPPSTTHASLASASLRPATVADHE
UniProt Q9Y4F3, sequence (Q9Y4F3 whole entry, looked up): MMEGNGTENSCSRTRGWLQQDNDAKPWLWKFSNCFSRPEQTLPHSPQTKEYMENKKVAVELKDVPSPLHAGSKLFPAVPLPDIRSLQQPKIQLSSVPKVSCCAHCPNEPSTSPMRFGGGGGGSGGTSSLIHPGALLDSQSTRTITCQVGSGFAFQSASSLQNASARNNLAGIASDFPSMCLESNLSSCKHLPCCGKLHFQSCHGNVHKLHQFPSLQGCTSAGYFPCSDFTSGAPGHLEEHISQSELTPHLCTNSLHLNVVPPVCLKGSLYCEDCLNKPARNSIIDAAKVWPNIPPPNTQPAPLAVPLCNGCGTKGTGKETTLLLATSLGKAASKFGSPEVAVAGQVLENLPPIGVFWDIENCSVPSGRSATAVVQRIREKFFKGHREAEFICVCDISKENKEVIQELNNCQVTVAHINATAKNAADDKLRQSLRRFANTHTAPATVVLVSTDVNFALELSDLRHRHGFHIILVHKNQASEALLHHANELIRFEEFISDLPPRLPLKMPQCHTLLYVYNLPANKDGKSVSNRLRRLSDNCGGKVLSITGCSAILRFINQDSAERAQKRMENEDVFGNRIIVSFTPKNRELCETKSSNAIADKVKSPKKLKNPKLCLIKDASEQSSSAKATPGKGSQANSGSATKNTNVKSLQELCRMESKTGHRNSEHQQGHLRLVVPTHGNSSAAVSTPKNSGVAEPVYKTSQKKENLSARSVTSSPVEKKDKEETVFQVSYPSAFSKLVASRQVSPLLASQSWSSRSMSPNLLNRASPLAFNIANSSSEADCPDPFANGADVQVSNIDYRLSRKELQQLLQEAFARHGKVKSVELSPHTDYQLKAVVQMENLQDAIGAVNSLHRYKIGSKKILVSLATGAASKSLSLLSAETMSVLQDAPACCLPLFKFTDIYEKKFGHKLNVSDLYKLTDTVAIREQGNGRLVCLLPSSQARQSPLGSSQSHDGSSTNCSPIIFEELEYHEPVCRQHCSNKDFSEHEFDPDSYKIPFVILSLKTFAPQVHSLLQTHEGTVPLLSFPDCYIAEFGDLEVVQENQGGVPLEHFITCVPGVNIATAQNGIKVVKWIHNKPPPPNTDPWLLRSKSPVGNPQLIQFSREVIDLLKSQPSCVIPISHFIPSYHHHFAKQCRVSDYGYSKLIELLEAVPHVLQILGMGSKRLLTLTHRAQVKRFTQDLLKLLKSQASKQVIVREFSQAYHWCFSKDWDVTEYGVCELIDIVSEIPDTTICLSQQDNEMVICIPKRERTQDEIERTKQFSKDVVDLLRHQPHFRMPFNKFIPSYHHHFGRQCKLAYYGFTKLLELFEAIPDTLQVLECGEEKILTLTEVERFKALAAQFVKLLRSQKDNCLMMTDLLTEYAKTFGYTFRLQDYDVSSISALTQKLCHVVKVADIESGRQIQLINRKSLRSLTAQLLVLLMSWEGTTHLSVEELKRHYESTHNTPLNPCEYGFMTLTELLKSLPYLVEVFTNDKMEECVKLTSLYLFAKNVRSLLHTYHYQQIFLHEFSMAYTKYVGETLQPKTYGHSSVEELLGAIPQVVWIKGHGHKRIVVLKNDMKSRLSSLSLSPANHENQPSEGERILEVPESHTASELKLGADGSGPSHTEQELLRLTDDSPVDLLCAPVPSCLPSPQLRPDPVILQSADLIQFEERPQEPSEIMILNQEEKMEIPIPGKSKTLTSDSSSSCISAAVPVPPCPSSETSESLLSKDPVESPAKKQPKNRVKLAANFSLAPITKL
UniProt Q16539, sequence (Q16539 whole entry, looked up): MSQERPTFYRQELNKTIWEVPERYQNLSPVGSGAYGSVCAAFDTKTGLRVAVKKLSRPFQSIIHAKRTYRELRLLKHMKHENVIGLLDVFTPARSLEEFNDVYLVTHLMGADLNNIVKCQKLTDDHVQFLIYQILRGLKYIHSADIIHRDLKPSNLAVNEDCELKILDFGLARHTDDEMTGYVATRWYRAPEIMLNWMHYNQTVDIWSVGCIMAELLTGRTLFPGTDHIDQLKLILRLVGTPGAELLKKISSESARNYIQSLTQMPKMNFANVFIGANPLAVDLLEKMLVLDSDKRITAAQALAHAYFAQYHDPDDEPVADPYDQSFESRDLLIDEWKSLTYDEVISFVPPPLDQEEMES
UniProt Q9Y2E5, sequence (Q9Y2E5 whole entry, looked up): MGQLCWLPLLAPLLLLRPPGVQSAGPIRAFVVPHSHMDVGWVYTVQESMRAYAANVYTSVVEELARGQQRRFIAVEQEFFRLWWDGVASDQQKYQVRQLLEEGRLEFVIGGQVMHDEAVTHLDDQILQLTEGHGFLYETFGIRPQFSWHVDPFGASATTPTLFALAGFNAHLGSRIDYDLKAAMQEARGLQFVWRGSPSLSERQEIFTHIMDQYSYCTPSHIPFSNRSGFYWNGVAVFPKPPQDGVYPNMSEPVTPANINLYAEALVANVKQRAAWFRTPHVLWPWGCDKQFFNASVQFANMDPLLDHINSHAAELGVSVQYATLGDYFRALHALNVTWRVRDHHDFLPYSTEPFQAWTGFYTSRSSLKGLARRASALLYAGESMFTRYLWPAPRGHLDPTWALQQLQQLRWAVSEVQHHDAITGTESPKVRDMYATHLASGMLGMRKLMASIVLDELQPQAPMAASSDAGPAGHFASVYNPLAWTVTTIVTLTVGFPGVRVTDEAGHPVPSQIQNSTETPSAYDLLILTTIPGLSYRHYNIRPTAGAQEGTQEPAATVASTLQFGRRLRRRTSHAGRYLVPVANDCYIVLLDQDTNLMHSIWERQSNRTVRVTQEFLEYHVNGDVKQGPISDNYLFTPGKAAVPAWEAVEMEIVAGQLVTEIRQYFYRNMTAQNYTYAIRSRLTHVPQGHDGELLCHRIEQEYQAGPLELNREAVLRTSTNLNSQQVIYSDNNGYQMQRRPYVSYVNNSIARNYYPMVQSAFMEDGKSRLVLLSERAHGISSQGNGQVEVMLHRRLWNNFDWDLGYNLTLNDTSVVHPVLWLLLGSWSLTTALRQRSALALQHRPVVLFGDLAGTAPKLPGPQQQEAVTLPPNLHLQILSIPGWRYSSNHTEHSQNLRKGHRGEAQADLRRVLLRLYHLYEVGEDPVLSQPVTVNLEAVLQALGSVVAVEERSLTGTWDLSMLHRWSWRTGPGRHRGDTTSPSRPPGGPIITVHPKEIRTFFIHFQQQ

Target | log2 fold change (alvocidib) | log2 fold change (Tubastatin A) | log2 fold change [1] | log2 fold change (defactinib) | log2 fold change [2] | log2 fold change (encorafenib) | log2 fold change [3] | log2 fold change (alisertib) | log2 fold change [4] | log2 fold change (gefitinib) | log2 fold change (lapatinib) | log2 fold change (pictilisib) | log2 fold change (crizotinib) | log2 fold change [5] | log2 fold change (duvelisib) | log2 fold change (gandotinib) | log2 fold change (tozasertib) | log2 fold change (doramapimod) | log2 fold change (bafetinib) | log2 fold change [6]
MECR (UniProt Q9BV79) | 0.018 (inactive) | 0.014 (inactive) | 0.01 (inactive) | 0.007 (inactive) | 0.053 (inactive) | -0.06 (inactive) | 0.049 (inactive) | 0 (inactive) | 0.04 (inactive) | -0.011 (inactive) | -0.028 (inactive) | -0.038 (inactive) | 0.007 (inactive) | -0.11 (inactive) | 0.007 (inactive) | 0.045 (inactive) | 0.007 (inactive) | 0.02 (inactive) | -0.005 (inactive) | 0.013 (inactive)
MAP2K5 (UniProt Q13163) | 0.067 (inactive) | -0.033 (inactive) | 0.086 (inactive) | -0.026 (inactive) | 0.329 (inactive) | 0.149 (inactive) | -0.15 (inactive) | -0.016 (inactive) | 0.054 (inactive) | 0.155 (inactive) | 0.038 (inactive) | -0.021 (inactive) | -0.109 (inactive) | 0.013 (inactive) | 0.152 (inactive) | -0.089 (inactive) |  | -0.017 (inactive) | -0.436 (inactive) | 0.105 (inactive)
MRPL19 (UniProt P49406) | -0.056 (inactive) | -0.119 (inactive) | -0.036 (inactive) | -0.005 (inactive) | -0.052 (inactive) | -0.003 (inactive) | 0.042 (inactive) | 0.037 (inactive) | -0.03 (inactive) | 0.043 (inactive) | -0.026 (inactive) | -0.024 (inactive) | -0.071 (inactive) | -0.094 (inactive) | -0.026 (inactive) | 0.029 (inactive) | 0.014 (inactive) | 0.011 (inactive) | -0.048 (inactive) | 0.051 (inactive)
MAPK14 (UniProt Q16539) | 0.007 (inactive) | -0.203 (inactive) | 0.38 (inactive) | -0.053 (inactive) | -0.043 (inactive) | 0.488 (inactive) | 0.314 (inactive) | -0.144 (inactive) | 0.011 (inactive) | 0.295 (inactive) | -0.047 (inactive) | -0.004 (inactive) | -0.094 (inactive) | -0.034 (inactive) | -0.026 (inactive) | -0.037 (inactive) | 0.009 (inactive) |  | 1.03 (active) | 0.015 (inactive)
LRIF1 (UniProt Q5T3J3) | -0.018 (inactive) | 0.075 (inactive) | -0.035 (inactive) | 0.002 (inactive) | 0.126 (inactive) | 0.049 (inactive) | 0.052 (inactive) | -0.03 (inactive) | 0.234 (inactive) | -0.039 (inactive) | -0.094 (inactive) |  | 0.019 (inactive) | -0.008 (inactive) | -0.133 (inactive) | 0.006 (inactive) | 0.039 (inactive) | 0.026 (inactive) |  | -0.038 (inactive)
MBTPS1 (UniProt Q14703) | 0.096 (inactive) | -0.058 (inactive) | 0.013 (inactive) | -0.002 (inactive) | 0.029 (inactive) | 0.048 (inactive) | -0.036 (inactive) |  |  |  |  | 0.012 (inactive) | -0.008 (inactive) | 0.114 (inactive) | -0.006 (inactive) | -0.164 (inactive) | -0.009 (inactive) | 0.01 (inactive) | -0.001 (inactive) | -0.15 (inactive)
LIG4 (UniProt P49917) | 0.02 (inactive) | -0.025 (inactive) | -0.04 (inactive) | 0.063 (inactive) | 0.005 (inactive) | 0.048 (inactive) | 0.415 (active) | -0.049 (inactive) | -0.096 (inactive) | -0.069 (inactive) | 0.028 (inactive) | -0.245 (inactive) | -0.035 (inactive) | -0.064 (inactive) | 0.022 (inactive) | -0.07 (inactive) | -0.034 (inactive) | -0.037 (inactive) | -0.167 (inactive) | 0.073 (inactive)
MED25 isoform 3 (UniProt Q71SY5) | 0 (inactive) | 0.056 (inactive) | -0.033 (inactive) |  | -0.022 (inactive) | -0.123 (inactive) | 0.005 (inactive) | 0.125 (inactive) | 0.01 (inactive) | -0.029 (inactive) | 0.018 (inactive) | -0.05 (inactive) | -0.05 (inactive) | 0.053 (inactive) | 0.063 (inactive) | -0.095 (inactive) | -0.109 (inactive) | -0.042 (inactive) | -0.023 (inactive) | -0.052 (inactive)
MOCS3 (UniProt O95396) | -0.213 (inactive) | -0.082 (inactive) | 0.111 (inactive) | -0.161 (inactive) | -0.008 (inactive) | 0.056 (inactive) | -0.094 (inactive) | 0.031 (inactive) |  | -0.231 (inactive) |  | 0.004 (inactive) | -0.127 (inactive) | -0.176 (inactive) | 0.009 (inactive) | 0.227 (inactive) | 0.027 (inactive) | 0.072 (inactive) | -0.054 (inactive) | 0.348 (inactive)
KIF3C (UniProt O14782) | 0.033 (inactive) | -0.018 (inactive) | -0.01 (inactive) | 0.157 (inactive) | 0.058 (inactive) | 0.101 (inactive) | 0.024 (inactive) | 0.247 (inactive) | 0.07 (inactive) | -0.029 (inactive) | -0.172 (inactive) |  | -0.177 (inactive) | -0.119 (inactive) | 0 (inactive) | -0.002 (inactive) | -0.394 (inactive) | -0.031 (inactive) |  | 0.152 (inactive)
MAN2B2 (UniProt Q9Y2E5) | 0.199 (inactive) | 0.029 (inactive) | -0.006 (inactive) |  | 0.059 (inactive) | -0.004 (inactive) | 0.073 (inactive) | 0.032 (inactive) | 0.049 (inactive) | -0.017 (inactive) | 0.01 (inactive) | 0.021 (inactive) | 0 (inactive) | 0.595 (active) | -0.018 (inactive) | -0.38 (inactive) | 0.003 (inactive) | -0.028 (inactive) | -0.12 (inactive) | -0.546 (active)
MARF1 (UniProt Q9Y4F3) | -0.024 (inactive) | -0.194 (inactive) | 0.024 (inactive) | -0.157 (inactive) | -0.021 (inactive) | 0.053 (inactive) | 0.086 (inactive) | -0.056 (inactive) |  | 0.02 (inactive) |  | -0.212 (inactive) | -0.021 (inactive) | 0.035 (inactive) | -0.002 (inactive) | -0.1 (inactive) | -0.032 (inactive) | -0.004 (inactive) | -0.012 (inactive) | 0.095 (inactive)
MAPK8 isoform 3 (UniProt P45983) | 0.01 (inactive) | -0.111 (inactive) | 0.541 (active) | -0.07 (inactive) | -0.144 (inactive) | 0.135 (inactive) | 0 (inactive) | -0.022 (inactive) | 0.003 (inactive) | -0.042 (inactive) | -0.042 (inactive) | 0.192 (inactive) | -0.089 (inactive) | -0.022 (inactive) | -0.07 (inactive) | 0.281 (inactive) | -0.007 (inactive) | -0.049 (inactive) | -0.014 (inactive) | -0.037 (inactive)
MPP5 (UniProt Q8N3R9) | 0.066 (inactive) | -0.08 (inactive) | -0.051 (inactive) | 0.034 (inactive) | 0.045 (inactive) | 0.073 (inactive) | 0.114 (inactive) | -0.217 (inactive) |  | -0.139 (inactive) |  | -0.091 (inactive) | -0.028 (inactive) | -0.003 (inactive) | -0.017 (inactive) | 0.01 (inactive) | -0.033 (inactive) | 0.115 (inactive) | -0.043 (inactive) | 0.099 (inactive)
KIF21A isoform 5 (UniProt Q7Z4S6) | 0.106 (inactive) | -0.066 (inactive) | 0.022 (inactive) | 0.007 (inactive) | 0.008 (inactive) | -0.016 (inactive) | 0.09 (inactive) | -0.033 (inactive) | -0.002 (inactive) | -0.012 (inactive) | -0.014 (inactive) | -0.018 (inactive) | -0.021 (inactive) | 0.157 (inactive) | -0.032 (inactive) | -0.077 (inactive) | 0.005 (inactive) | 0.019 (inactive) | -0.019 (inactive) | -0.062 (inactive)
KNSTRN (UniProt Q9Y448) | 0.001 (inactive) | -0.062 (inactive) | 0.038 (inactive) | -0.029 (inactive) | 0.053 (inactive) | 0.074 (inactive) | -0.264 (active) | 0.043 (inactive) | -0.016 (inactive) | -0.022 (inactive) | 0.013 (inactive) | 0.05 (inactive) | 0.029 (inactive) | 0.065 (inactive) | -0.009 (inactive) | -0.024 (inactive) | 0.026 (inactive) | -0.052 (inactive) | 0.024 (inactive) | -0.056 (inactive)
MANEA (UniProt Q5SRI9) | -0.078 (inactive) | -0.08 (inactive) | -0.016 (inactive) | 0.062 (inactive) | -0.09 (inactive) | 0.028 (inactive) | -0.07 (inactive) |  | 0.041 (inactive) |  | -0.01 (inactive) | 0.008 (inactive) | -0.023 (inactive) | -0.464 (active) | 0.036 (inactive) | 0.365 (active) | 0.035 (inactive) | 0.034 (inactive) | 0.007 (inactive) | 0.278 (inactive)
